Source: PubChem BioAssay (several laboratories)
LMP1 NFkB inh = EBV LMP1-driven NF-kappaB luciferase reporter inhibitors, primary screen, cell-based, luminescence, single point; LMP1-induced NF-kappaB luciferase reporter cells; inhibition, % at 12.5 µM; 350,000 compounds, 0.69% hits; in the data active = inhibition above about 41%; inconclusive = no clear call, values can overlap the other calls
HSF-1 act = HSF-1 activators, primary screen, NIH3T3-HGL cells, MG132 stress, luminescence, single point; NIH3T3-HGL HSF-1 luciferase reporter, 8 h; 100% = twice DMSO control signal; activation, % at 9 µM; 300,000 compounds, 1.7% hits;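 active = mean replicate activation of at least 50% with a set share of replicates each reaching 50%; inconclusive = only one of those two conditions met; inactive = mean below 50% and too few replicates reaching it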
HSF1 inhib = HSF1 inhibitors in luciferase reporter cells, primary screen, cell-based, NIH3T3, luminescence; NIH3T3-HGL HSE-luciferase, MG132-induced, luminescence 8 h; hits give low values; activity change, negative = inhibition, % at 7.5 µM (by protocol); 300,000 compounds, 0.77% hits; AID 2098, 2009;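 active = more than half of replicate wells show activity change below -50%, luminescence cut by over half; inconclusive = some wells, but at most half, below -50%; inactive = no replicate well below -50%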;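 also: luciferase reports HSF-1 transcriptional activity via heat shock element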
TROY NFkB inh = inhibitors of TROY-driven NF-kB signaling, primary screen, Q293 LMP1-TROYcd cells, NF-kB luciferase, uHTS | Q293 LMP1-TROYcd NF-kB luciferase reporter, 4 h | inhibition, % at 10 µM | 360,000 compounds, 0.98% hits;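 active = compounds whose plate-normalised and pattern-corrected inhibition of the luciferase reporter signal at the single screening dose is 50% or more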
LGR2 inh = inhibitors of bursicon-induced LGR2 CRE-luciferase signal, primary screen, cell-based, HEK293, CRE-luciferase reporter, bursicon stimulation; Drosophila bursicon receptor LGR2 (rickets); bursicon-stimulated, 4 h; inhibition, % at 9.99 µM; 380,000 compounds, 0.35% hits; AID 720647, 2013;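 active = drop in luminescence signal, shown as inhibition above about 50% in the replicate tests, limit read from the data, passing the limit was not always enough; inconclusive = probably only some replicates passing the limit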;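 also: agonist challenge used bursicon conditioned medium at about half maximal strength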
TWEAK-Fn14 inh = inhibitors of TWEAK-Fn14 signaling, primary screen, luciferase reporter cells, uHTS; TWEAK-stimulated Fn14 reporter cells, luciferase luminescence, 8 h; inhibition, % at 10 µM; 360,000 compounds, 2% hits; AID 1159606, 2016; in the data active = inhibition above about 50%
Of the large screens only hits and unclear results are named; the others gave an inactive call. Hits are enriched below; roughly 3.6% of the tested compounds scored in any of these assays.

C[C@H]1CCCCO[C@H](CN(C)S(=O)(=O)c2ccc(Cl)cc2)[C@@H](C)CN([C@@H](C)CO)C(=O)c2cc(NS(=O)(=O)c3cccs3)ccc2O1	none (no result: LMP1 NFkB inh, HSF-1 act, HSF1 inhib, TROY NFkB inh, TWEAK-Fn14 inh)
CC1Cc2nc(SCC(=O)Nc3ccc4c(c3)OCCO4)n(C)c(=O)c2S1 (stereo unspecified)	TROY NFkB inh 71.1 (no result: LGR2 inh)
Cc1ccc(C2/C(=C(/O)c3cnn(-c4ccccc4)c3C)C(=O)C(=O)N2CCCN2CCOCC2)o1 (stereo unspecified)	none (no result: LMP1 NFkB inh, TROY NFkB inh, LGR2 inh, TWEAK-Fn14 inh)
COc1ccc(/C=C/c2nc3ccccc3n2C)cc1	LMP1 NFkB inh 54, LGR2 inh 96, TWEAK-Fn14 inh 76
N/C(=N\OC(=O)COc1ccccc1)c1ccccn1	none
CCN(CC)S(=O)(=O)c1cc([N+](=O)[O-])ccc1NNC(=O)Nc1ccccc1OC	HSF-1 act 71 (no result: LGR2 inh)
COCC(=O)N(C)C[C@H]1Oc2ncc(C3=CCCC3)cc2C(=O)N([C@@H](C)CO)C[C@H]1C	none (no result: LMP1 NFkB inh, HSF-1 act, HSF1 inhib, TROY NFkB inh, TWEAK-Fn14 inh)
Cc1cccc(OCCCCn2c(CO)nc3ccccc32)c1	none
Cc1ccccc1N(C(=O)c1csnn1)C(C(=O)NC(C)(C)C)c1ccncc1 (stereo unspecified)	HSF-1 act 93 (no result: LGR2 inh)
Brc1cc2c(cc1/C=N/Nc1nc3ccccc3s1)OCO2	TROY NFkB inh 78.8, TWEAK-Fn14 inh 57.3
C[C@@H]1CN([C@H](C)CO)C(=O)Cc2cc(NC(=O)C3CC3)ccc2O[C@H]1CN(C)S(=O)(=O)c1cn(C)cn1	none (no result: LMP1 NFkB inh, HSF-1 act, HSF1 inhib, TROY NFkB inh, TWEAK-Fn14 inh)
CC(C)n1ncc2c(C(=O)Nc3cccc(C#N)c3)cc(C3CC3)nc21	TROY NFkB inh 59, LGR2 inh 95, TWEAK-Fn14 inh 54 (no result: HSF-1 act, HSF1 inhib)
Cc1ccccc1NC(=O)CSc1nc(Nc2ccccc2)nc(N2CCOCC2)n1	HSF-1 act 74 (no result: LGR2 inh)
CCN1/C(=C/c2sc(-c3ccccc3C)c[n+]2C)Sc2ccccc21	TWEAK-Fn14 inh 63
COC(=O)[C@]12CCCCC=C1N(Cc1cccc3ccccc13)C(=O)[C@H](CC(=O)NCCC(C)C)C2	LGR2 inh 64 (no result: LMP1 NFkB inh, HSF-1 act, HSF1 inhib)
C[C@H](CO)N1C[C@H](C)[C@H](CN(C)C(=O)Nc2ccc(C(F)(F)F)cc2)Oc2c(NS(C)(=O)=O)cccc2C1=O	none (no result: LMP1 NFkB inh, HSF-1 act, HSF1 inhib, TROY NFkB inh, TWEAK-Fn14 inh)
CC1(C)NC(=O)N(CCCOc2ccccc2Br)C1=O	HSF-1 act 52 (no result: LGR2 inh)
Cc1ccc2c(c1)[nH]c1c(N3CCN(Cc4ccccc4)CC3)ncnc12	TROY NFkB inh 68, TWEAK-Fn14 inh 96 (no result: LGR2 inh)
Cn1c(SCc2ccc(C#N)cc2Cl)nc2ccccc21	HSF-1 act 93
COc1ccc(NC(=O)N(C)C[C@H]2OCCCC[C@H](C)Oc3ccc(NC(=O)NC(C)C)cc3C(=O)N([C@H](C)CO)C[C@@H]2C)cc1	none (no result: LMP1 NFkB inh, HSF-1 act, HSF1 inhib, TROY NFkB inh, TWEAK-Fn14 inh)
C[C@@H]1CCCCO[C@H](CN(C)S(=O)(=O)c2ccc(F)cc2)[C@H](C)CN([C@@H](C)CO)C(=O)c2cc(NC(=O)CCCN(C)C)ccc2O1	none (no result: LMP1 NFkB inh, HSF-1 act, HSF1 inhib, TROY NFkB inh, TWEAK-Fn14 inh)
COc1ccc(N=C2C(=Nc3ccc(OC)cc3)N(c3ccccc3)C(=S)N2C(=O)c2ccc(Cl)cc2)cc1	TWEAK-Fn14 inh 66 (no result: LGR2 inh)
CCOC(=O)C1=NN(C(=O)COc2ccccc2)C(O)(c2ccc(Cl)cc2)C1 (stereo unspecified)	HSF-1 act 122
CCCCCCc1cc2cc(C(=O)NCc3ccccc3)c(=N)oc2cc1O	none
Cc1ccc2nc(-c3cc(N)cc(N)c3)oc2c1	TROY NFkB inh 60, TWEAK-Fn14 inh 62 (no result: LGR2 inh)
O=C(C#Cc1ccccc1)c1cccc([N+](=O)[O-])c1	HSF-1 act 101
CCC(=O)N1CCN(c2ccc(NC(=O)c3ccccc3)cc2)CC1	none
C[C@@H]1CCCCO[C@H](CN(C)Cc2ccccc2)[C@H](C)CN([C@H](C)CO)C(=O)c2cc(NC(=O)Nc3cccc4ccccc34)ccc2O1	none (no result: LMP1 NFkB inh, HSF-1 act, HSF1 inhib, TROY NFkB inh, TWEAK-Fn14 inh)
CSc1cccc(NC(=O)c2ccccn2)c1	none (no result: LMP1 NFkB inh, TROY NFkB inh, LGR2 inh, TWEAK-Fn14 inh)
CC(=O)N[C@H]1CC[C@@H](CCNC(=O)C2CCC2)O[C@H]1CO	none (no result: LMP1 NFkB inh, HSF-1 act, HSF1 inhib, TROY NFkB inh, TWEAK-Fn14 inh)
COc1ccc(-c2c(C)nn3c(Cl)c(C)c(C)nc23)cc1	HSF-1 act 59.6
O=C(N[C@H]1CC[C@H](CCNC(=O)c2ccccc2F)O[C@H]1CO)c1ccc2c(c1)OCO2	none (no result: LMP1 NFkB inh, HSF-1 act, HSF1 inhib, TROY NFkB inh, TWEAK-Fn14 inh)
COc1ccccc1-c1cccc(-c2nc(C(=O)N3CCOCC3)cc3c2[C@H](CCO)N([S@@](=O)C(C)(C)C)C3)c1	none (no result: LMP1 NFkB inh, HSF-1 act, HSF1 inhib, TROY NFkB inh, TWEAK-Fn14 inh)
Fc1ccc(NC(=S)NNc2ncc(C(F)(F)F)cc2Cl)c(F)c1	LMP1 NFkB inh 45, TROY NFkB inh 61
O=C(Cn1nc(C(F)(F)F)c2c1CCC2)NC1CCCCC1	LMP1 NFkB inh 44 (no result: LGR2 inh)
CC(NC(=O)C1CCN(S(=O)(=O)c2cc([N+](=O)[O-])ccc2Cl)CC1)c1ccccc1 (stereo unspecified)	none
CC(=O)c1cccc([N+](=O)[O-])c1	none (no result: HSF-1 act, HSF1 inhib)
COc1cc(/C=C2/SC(=O)NC2=O)ccc1OCc1ccccc1	none
OCCN(CCO)CC(O)COc1ccc(Br)cc1 (stereo unspecified)	none
CCCCCCc1cc2cc(S(=O)(=O)c3ccc(Cl)cc3)c(=O)oc2cc1O	TROY NFkB inh 53
Cc1cccc(NC(=O)c2cc3ccccc3o2)c1	HSF-1 act 76 (no result: LGR2 inh)
C/C(=N\Nc1nc(-c2ccccn2)nc2ccccc12)c1ccc(F)cc1	none (no result: LGR2 inh)
O=C(NOCc1ccccc1)c1ccc(Cl)cc1Cl	LMP1 NFkB inh 46, LGR2 inh 82, TWEAK-Fn14 inh 82 (no result: HSF-1 act, HSF1 inhib)
C=CCn1c(C)c(C(C)=O)c(N2CCN(C(c3ccccc3)c3ccccc3)CC2)nc1=S	LMP1 NFkB inh 55
COc1ccc(NC(=O)Nc2ccc3c(c2)C(=O)N([C@H](C)CO)C[C@@H](C)[C@@H](CN(C)S(C)(=O)=O)O3)cc1	none (no result: LMP1 NFkB inh, HSF-1 act, HSF1 inhib, TROY NFkB inh, TWEAK-Fn14 inh)
COCCCNCC1C(Oc2ccc(Cl)cc2)C(=O)N1c1ccccc1C (stereo unspecified)	LMP1 NFkB inh 76
CC(C)(C)c1ccc(O)c(N=Cc2cc(Br)ccc2O)c1	TROY NFkB inh 85, TWEAK-Fn14 inh 88
Nc1nc(NCCO)nc(NC2CCCCC2)c1[N+](=O)[O-]	HSF1 inhib -69
Cc1cccc(N2CCN(C(=O)CSCc3c(C)noc3C)CC2)c1C	HSF-1 act 54 (no result: LGR2 inh)
CC1=C(C(=O)OC2CCCC(C)C2)C(c2ccccc2)NC(=O)N1 (stereo unspecified)	none
CC(=O)Nc1ccc(S(=O)(=O)NC(C)C(=O)NCC(c2ccco2)N2CCCCC2)cc1 (stereo unspecified)	none (no result: HSF-1 act, HSF1 inhib)
COc1cc2c(cc1OC)CN(Cc1nc3ccsc3c(=O)[nH]1)CC2	TWEAK-Fn14 inh 77 (no result: LGR2 inh)
COc1ccc(Br)cc1CN1CCN(Cc2c[nH]c3ccccc23)CC1	HSF-1 act 55
